Each structure is given as a SMILES string. Active and inactive are the calls of the source. Where a call stands in place of a potency, no number is given. Calls follow the shape of the dose curve; as a rule, active = well fitted cell-killing curve with a large enough effect; inconclusive = small, poorly fitted or top-dose-only effect, or effect the other way; inactive = flat fitted curve, though single readings scatter.

The results in this text go back to PubChem BioAssay (NCATS).
Potency is read from the fitted curve at half-maximal effect.

The assay can be described thus: MultiTox-Fluor Cytotoxicity Assay - LYMP1-003 - Dead Cells (AID 961). Also: nearly all actives have a fitted effect of over 70% in size. The note with it: LYMP1-003 lymphoblastoid cells, dead-cell protease fluorescence; series mostly up to 92.2 µM. An excerpt:
NIH Chemical Genomics Center [NCGC]
NIH Molecular Libraries Screening Centers Network [MLSCN]
National Institutes of Environmental Health Sciences [NIEHS]
National Toxicology Program [NTP]
We have developed a 1536-well cell-based assay for quantitative high throughput screening (qHTS) against a number of cell lines to determine in vitro cytotoxicity of small molecules. This particular assay uses a human lymphoblastoid cell line (LYMP1-003) purchased from Coriell Institute.
NCGC Assay Protocol Summary:
The MultiTox-Fluor Cytotoxicity Assay (Promega) is a homogeneous method to simultaneously measure the relative number of live and dead cells in culture by detecting changes in cell membrane integrity. There are two fluorogenic peptide substrates in the assay reagent. Viable cells are determined when the cell-permeant substrate (GF-AFC) enters the cell and is cleaved by protease from live cells resulting in liberated fluorophore. This live-cell protease activity restricted to viable cells is proportional to cell number. The dead cells are determined by using fluorogenic cell-impermeant peptide substrate (bis-AAF-R110) which cleaved by dead cell proteases leaking from damaged cell membrane.
Using the MultiTox-Fluor Cytotoxicity Assay, the relative number of dead cells was measured in the lymphoblastoid cell line with complete culture medium following compound treatment for 16 hours. The assay was performed in opaque black Kalypsys 1536-well plates. In the screen, tetraoctylammonium bromide was used as positive control. Library compounds were measured for their ability to cause acute toxicity in the cell line, as reflected by an increase in dead cell protease activity, in a concentration-dependent manner. Data were normalized to the controls for basal activity (DMSO only) and 100% stimulation (15 uM tetraoctylammonium bromide). AC50 values were determined from concentration-response data modeled with the standard Hill equation.
qHTS protocol for MultiTox-Fluor Cytotoxicity assay
[Step] [Parameter] [Value] [Description]
1. Reagent; 5 uL; 2500 lymphoblastoid cells/well
2. Time; 5 hr; 37 C incubation
4. Controls; 23 nL; Tetraoctylammonium bromide 6.4pM to 92 uM
5. Time; 16 hr; 37 C incubation
6. Reagent; 5 uL; MuliTox-Fluor Assay reagent
7. Time; 60 min; Room Temperature
8. Detection; dead-cell fluorescence (Ex/Em=485/520); EnVision plate reader
Keywords: cytotoxicity, lymphoblastoid cell line, fluorescence, NTPHTS, NTPHTS_NCGC, NIEHS, EPA, DSSTox, MLSMR, MLSCN, NIH Roadmap, qHTS, NCGC
As for `Nc1nc(N)c2nc(-c3ccccc3)c(N)nc2n1`, the Potency entry is “inactive”.
Under `NC(=O)N1c2ccccc2C=Cc2ccccc21` stands “inactive”; under `CCCCNC(=O)NS(=O)(=O)c1ccc(C)cc1`, “inactive”.
Under `NC(=Nc1ccccc1)Nc1ccccc1` stands “inactive”; under `COc1ccc(CN(CCN(C)C)c2ccccn2)cc1`, “inactive”; under `O=c1[nH]c(=O)n([C@H]2C[C@H](O)[C@@H](CO)O2)cc1Br`, “inactive”.
In the case of `COc1cc(Cc2cnc(N)nc2N)cc(OC)c1OC` it was “inactive”.
For `CN=C(NC#N)NCCSCc1nc[nH]c1C`, the Potency result is “inactive”.
In the case of `COC(=O)[C@H]1[C@H]2C[C@@H]3c4[nH]c5cc(OC)ccc5c4CCN3C[C@H]2C[C@@H](OC(=O)c2cc(OC)c(OC)c(OC)c2)[C@@H]1OC` it was 50.1 µM (active).
Under `CCCCOCCOCCOCc1cc2c(cc1CCC)OCO2` stands “inactive”.
